The values that follow come from PubChem BioAssay (NCATS).

Inconclusive results are not listed. Active and inactive are the calls of the source. Calls come from the whole dose curve; as a rule, active = well fitted inhibition curve with a large enough effect; inconclusive = small, poorly fitted or top-dose-only effect; inactive = flat fitted curve, though single readings scatter.

Common to all, as to experiment: qHTS profiling for inhibitors of Plasmodium falciparum proliferation (AID 504749); note: nearly all actives have a fitted effect of over 60% in size
Conditions in all cases: P. falciparum in erythrocytes, SYBR Green DNA, 72 h; series mostly up to 28.7 µM

In one assay the test system is 7G8. Summed up: (§1)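 Quantitative HTS: compounds pinned into medium, infected erythrocytes added (0.3% parasitemia, 2.5% hematocrit), 72 h culture at 37 C under 5% CO2. Saponin/Triton lysis with SYBR Green I, overnight RT, then fluorescence read.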
The next assay has as its system AA1029. Summed up:
as §1

The next assay concerns ATS95. In a few lines: as §1
The test system of a further assay is C2A. In a few lines: as §1
The subject of a further assay is CP211. Summed up: as §1
The subject of another assay is CP252. Summed up:
as §1

The test system of the next assay is CP256. Summed up:
as §1

The test system of another assay is CP262. Summed up:
as §1

For a further assay, the system named is CP266. In a few lines: as §1
The subject of another assay is CP268. Summed up: as §1
A further assay concerns CP269. In a few lines:
as §1

A further assay concerns CP315. Summed up:
as §1

A further assay concerns CP325. In a few lines: as §1
The test system of a further assay is CP329. In a few lines: as §1
The next assay concerns DIV17. Summed up:
as §1

The subject of another assay is Dd2. Summed up:
as §1

The subject of another assay is FAB9. In a few lines: as §1
The subject of the next assay is ICS. Summed up:
as §1

In the next assay the test system is JCK. Summed up:
as §1

The subject of the next assay is PC26. Summed up: as §1
Potency is the fitted concentration of half-maximal effect.

As for `C=C1CC[C@H](O)C/C1=C/C=C1\CCC[C@]2(C)[C@@H]([C@H](C)CCCC(C)C)CC[C@@H]12`, the values for the Potency with 7G8, in the assay on Dd2 and in the assay on ICS were 11.2 µM (active), 12.6 µM (active) and 10 µM (active), respectively. Besides, the Potency entry in the assay with AA1029, in the assay on ATS95, in the assay on C2A, with CP211, with CP252 and in the assay on CP256 was “inactive” throughout. Moreover, the Potency result in the assay on CP262, in the assay with CP266, in the assay with CP268, in the assay on CP269, in the assay with CP315 and in the assay on CP325 was “inactive” in each case. In addition, the Potency result in the assay on CP329, with DIV17, in the assay on FAB9, with JCK and in the assay on PC26 was “inactive” throughout.
As to `Cc1c(C(=O)O)c(O)cc2c1C(=O)c1c(O)c([C@H]3O[C@H](CO)[C@@H](O)[C@H](O)[C@H]3O)c(O)c(O)c1C2=O`, the Potency entry with 7G8, with AA1029, in the assay on ATS95, in the assay on C2A, with CP211 and in the assay with CP252 was “inactive” throughout. Besides, the Potency result in the assay with CP256, in the assay on CP262, with CP266, in the assay with CP268, with CP269 and in the assay on CP315 was “inactive” each time. In addition, the Potency result in the assay with CP325, in the assay with CP329, in the assay with DIV17, with Dd2, in the assay on FAB9 and in the assay with ICS was “inactive” in each case. Further, the Potency result with JCK and in the assay with PC26 was “inactive” in each case.
